Reference: PubChem BioAssay (NCATS)
Results filed as inconclusive are left out. The source made the active and inactive calls. Unless noted, calls come from the whole dose curve; as a rule, active = well fitted curve in the direction sought with a large enough effect; inconclusive = small, poorly fitted or top-dose-only effect, or another doubt; inactive = no such curve, though single readings can be large; an effect the other way counts as inactive or inconclusive.

Tests used:
NIH3T3 = experiment: qHTS assay to identify novel small-molecules to repurpose for Merkel cell carcinoma treatment (AID 1296009); conditions: MCC and control cell lines, CellTiter-Glo viability, 72 h; at 44.8 µM (top of the series) unless noted; note: nearly all actives have a fitted effect of over 60% in size; note: potency is the fitted concentration of half-maximal effect
Outline: (§1)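 Cell viability, measured as CellTiter-Glo luminescence, was normalized between DMSO and no-cell wells. The cells had been exposed to 8- or 11-point compound dilutions for 72 hr at 37 degree celsius.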

UISO = experiment: as above; conditions: MCC and control cell lines, CellTiter-Glo viability, 72 h; series mostly up to 46 µM
Outline: as §1

WaGa = experiment: as above; conditions: MCC and control cell lines, CellTiter-Glo viability, 72 h; series mostly up to 46 µM
Outline: as §1

C33A = experiment: Primary qHTS to identify gynecologic anti-cancer compounds using libraries of approved drugs and bioactive compounds (AID 1345084); conditions: Gynecologic cancer cell panel viability, ATPlite luminescence, 48 h; series mostly up to 57.5 µM; note: nearly all actives have a fitted effect of over 55% in size; note: potency is the fitted concentration of half-maximal effect
Outline: (§2)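 Luminescence from the ATPlite ATP-monitoring reagent indicates viable cell number; lower signal means cytotoxicity. Cells received compound 16 h after seeding and were exposed for 48 h across five concentrations.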

Es-2 = experiment: as above; conditions: Gynecologic cancer cell panel viability, ATPlite luminescence, 48 h; series mostly up to 57.5 µM
Outline: as §2

HeLa = experiment: as above; conditions: Gynecologic cancer cell panel viability, ATPlite luminescence, 48 h; series mostly up to 57.5 µM
Outline: as §2

Hek293T = experiment: as above; conditions: Gynecologic cancer cell panel viability, ATPlite luminescence, 48 h, control line for the selectivity index; series mostly up to 57.5 µM
Outline: as §2

JEG-3 = experiment: as above; conditions: Gynecologic cancer cell panel viability, ATPlite luminescence, 48 h; series mostly up to 57.5 µM
Outline: as §2

OV90 = experiment: as above; conditions: Gynecologic cancer cell panel viability, ATPlite luminescence, 48 h; series mostly up to 57.5 µM
Outline: as §2

PA-1 = experiment: as above; conditions: Gynecologic cancer cell panel viability, ATPlite luminescence, 48 h; series mostly up to 57.5 µM
Outline: as §2

SKOV3 = experiment: as above; conditions: Gynecologic cancer cell panel viability, ATPlite luminescence, 48 h; series mostly up to 57.5 µM
Outline: as §2

Tov-21-G = experiment: as above; conditions: Gynecologic cancer cell panel viability, ATPlite luminescence, 48 h; series mostly up to 57.5 µM
Outline: as §2

Tov112D = experiment: as above; conditions: Gynecologic cancer cell panel viability, ATPlite luminescence, 48 h; series mostly up to 57.5 µM
Outline: as §2

CAOV3 = experiment: as above; conditions: Gynecologic cancer cell panel viability, ATPlite luminescence, 48 h; series mostly up to 57.5 µM
Outline: as §2

CASKI = experiment: as above; conditions: Gynecologic cancer cell panel viability, ATPlite luminescence, 48 h; series mostly up to 57.5 µM
Outline: as §2

[1] = Drug repurposing screens with cells derived from glioblastoma tumor samples (AID 1345199); conditions: GBM patient neurospheres viability, ATP luminescence, 48 h; note: nearly all actives have a fitted effect of over 40% in size; note: potency is the fitted concentration of half-maximal effect; for activity, negative = cell killing: % is set by controls: 0 for no effect and ±100 for the full control effect
Outline: (§3)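 Primary testing used CD133+ neurospheres from four GBM patients, seven concentrations, 48 h exposure and ATP-based viability; confirmation added three slower-growing patient lines.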

astro = experiment: as above; conditions: viability, ATP luminescence, 48 h; series mostly up to 45.9 µM
Outline: as §3

[2] = molecular target: Nuclear receptor subfamily 1 group I member 2 (Rattus norvegicus) (UniProt Q9R1A7); experiment: qHTS assay for small molecule activators of the rat pregnane X receptor (rPXR) signaling pathway (AID 651751; call rule not given here; note: 0% is about no effect); conditions: rPXR reporter cells, luciferase (One-Glo), 24 h
[3] = qHTS assay for small molecule activators of the human pregnane X receptor (PXR) signaling pathway (AID 720659; call rule not given here; note: 0% is about no effect)
[4] = at 45.9 µM (top of the series), tumour line B
[5] = at 45.9 µM (top of the series), tumour line D
[6] = at 46 µM (top of the series), tumour line A

Sequence of Nuclear receptor subfamily 1 group I member 2 (Rattus norvegicus) (Q9R1A7 whole entry, looked up): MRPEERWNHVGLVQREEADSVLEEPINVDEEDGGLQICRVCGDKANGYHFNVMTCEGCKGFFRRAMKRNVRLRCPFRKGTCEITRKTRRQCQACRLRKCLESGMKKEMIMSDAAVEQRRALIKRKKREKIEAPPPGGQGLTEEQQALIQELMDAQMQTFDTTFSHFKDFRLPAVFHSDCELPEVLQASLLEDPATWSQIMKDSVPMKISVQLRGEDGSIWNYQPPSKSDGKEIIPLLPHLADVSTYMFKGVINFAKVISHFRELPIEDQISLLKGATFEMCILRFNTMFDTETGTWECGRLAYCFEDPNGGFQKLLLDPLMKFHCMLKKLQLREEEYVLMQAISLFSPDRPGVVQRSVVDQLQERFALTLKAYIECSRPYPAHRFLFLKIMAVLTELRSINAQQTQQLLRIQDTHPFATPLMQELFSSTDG

O=c1[nH]c2cc(Cl)ccc2n1C1CCNCC1
inactive: outcome (NIH3T3) | Potency (UISO) | Potency (WaGa) | Potency (C33A) | Potency (Es-2) | Potency (HeLa) | Potency (Hek293T) | Potency (JEG-3) | Potency (OV90) | Potency (PA-1) | Potency (SKOV3) | Potency (Tov-21-G) | Potency (Tov112D)

O=C(CBr)Nc1ccc(Cl)cc1C(=O)c1ccccc1F
inactive: outcome (NIH3T3) | Potency (UISO) | Potency (WaGa) | Potency (C33A) | Potency (CAOV3) | Potency (CASKI) | Potency (Es-2) | Potency (HeLa) | Potency (Hek293T) | Potency (JEG-3) | Potency (OV90) | Potency (PA-1) | Potency (SKOV3) | Potency (Tov-21-G) | Potency (Tov112D)

CCc1ccc(C2CCNCC2)cc1
inactive: Potency (UISO) | Potency (WaGa) | Potency (C33A) | Potency (CAOV3) | Potency (CASKI) | Potency (Es-2) | Potency (HeLa) | Potency (Hek293T) | Potency (JEG-3) | Potency (OV90) | Potency (PA-1) | Potency (SKOV3) | Potency (Tov-21-G) | Potency (Tov112D)

CCC1(CC)C(=O)NC(=O)NC1=O
inactive: outcome (NIH3T3) | Potency (UISO) | Potency (WaGa) | Potency (C33A) | Potency (CAOV3) | Potency (CASKI) | Potency (Es-2) | Potency (HeLa) | Potency (JEG-3) | Potency (OV90) | Potency (PA-1) | Potency (SKOV3) | Potency (Tov-21-G) | Potency (Tov112D) | activity, negative = cell killing [1, 4] 3.52% | activity, negative = cell killing [1, 5] -15.8% | activity, negative = cell killing [1, 6] -22.6%

NC(=O)OCCCc1ccccc1
inactive: outcome (NIH3T3) | Potency (UISO) | Potency (WaGa) | Potency (C33A) | Potency (CASKI) | Potency (Es-2) | Potency (HeLa) | Potency (Hek293T) | Potency (JEG-3) | Potency (OV90) | Potency (PA-1) | Potency (SKOV3) | Potency (Tov-21-G) | Potency (Tov112D) | activity, negative = cell killing [1, 4] 0.315% | activity, negative = cell killing [1, 5] -23.1% | Potency (astro)

Cc1ccc(N=CN(C)C=Nc2ccc(C)cc2C)c(C)c1
inactive: outcome (NIH3T3) | Potency (UISO) | Potency (WaGa) | Potency (C33A) | Potency (CAOV3) | Potency (CASKI) | Potency (Es-2) | Potency (HeLa) | Potency (Hek293T) | Potency (JEG-3) | Potency (OV90) | Potency (PA-1) | Potency (SKOV3) | Potency (Tov-21-G) | Potency (Tov112D) | activity, negative = cell killing [1, 4] -15.5% | activity, negative = cell killing [1, 5] -9.79% | Potency (astro) | max response [2] 4.54% | outcome [3]

C[C@H]1CNCCc2ccc(Cl)cc21
active: Potency ([1]; tumour line A) 11.2 µM
inactive: outcome (NIH3T3) | Potency (UISO) | Potency (WaGa) | Potency (C33A) | Potency (CASKI) | Potency (Es-2) | Potency (HeLa) | Potency (Hek293T) | Potency (JEG-3) | Potency (OV90) | Potency (PA-1) | Potency (SKOV3) | Potency (Tov-21-G) | Potency (Tov112D) | activity, negative = cell killing [1, 4] -18.8% | activity, negative = cell killing [1, 5] -14.1% | Potency (astro)

Sc1ccccc1Cl
inactive: Potency (UISO) | Potency (WaGa) | Potency (C33A) | Potency (CAOV3) | Potency (CASKI) | Potency (Es-2) | Potency (HeLa) | Potency (Hek293T) | Potency (JEG-3) | Potency (OV90) | Potency (PA-1) | Potency (SKOV3) | Potency (Tov-21-G) | Potency (Tov112D)

COP(=O)(OC)OC=C(Cl)Cl
active: Potency ([1]; tumour line A) 7.08 µM
inactive: outcome (NIH3T3) | Potency (UISO) | Potency (WaGa) | Potency (C33A) | Potency (CAOV3) | Potency (CASKI) | Potency (Es-2) | Potency (HeLa) | Potency (Hek293T) | Potency (JEG-3) | Potency (OV90) | Potency (PA-1) | Potency (SKOV3) | Potency (Tov-21-G) | Potency (Tov112D)

CC1Sc2c(C(=O)O)c(=O)c3cc(F)c(N4CCNCC4)cc3n21 (stereo unspecified)
inactive: outcome (NIH3T3) | Potency (UISO) | Potency (C33A) | Potency (CAOV3) | Potency (CASKI) | Potency (Es-2) | Potency (HeLa) | Potency (Hek293T) | Potency (JEG-3) | Potency (OV90) | Potency (PA-1) | Potency (Tov-21-G) | Potency (Tov112D)

CC(C)[N+](C)(CCC(C(N)=O)(c1ccccc1)c1ccccc1)C(C)C
active: Potency (WaGa) 23.7 µM
inactive: outcome (NIH3T3) | Potency (UISO) | Potency (CASKI) | Potency (Es-2) | Potency (HeLa) | Potency (Hek293T) | Potency (JEG-3) | Potency (PA-1) | Potency (SKOV3) | Potency (Tov-21-G) | Potency (Tov112D) | activity, negative = cell killing ([1]; at 21.2 µM (top of the series), tumour line B) -18% | activity, negative = cell killing ([1]; at 21.2 µM (top of the series), tumour line D) -25.8%

C1CN2CCC1CC2
active: Potency (OV90) 25.1 µM
inactive: outcome (NIH3T3) | Potency (UISO) | Potency (WaGa) | Potency (C33A) | Potency (CASKI) | Potency (Es-2) | Potency (HeLa) | Potency (Hek293T) | Potency (JEG-3) | Potency (PA-1) | Potency (Tov-21-G) | Potency (Tov112D)

CCOC(=O)C(c1c(O)c2ccccc2oc1=O)c1c(O)c2ccccc2oc1=O
inactive: outcome (NIH3T3) | Potency (UISO) | Potency (WaGa) | Potency (C33A) | Potency (CAOV3) | Potency (CASKI) | Potency (Es-2) | Potency (HeLa) | Potency (Hek293T) | Potency (JEG-3) | Potency (OV90) | Potency (PA-1) | Potency (SKOV3) | Potency (Tov-21-G) | Potency (Tov112D)

CN1C(=O)CN=C(c2ccccc2)c2cc([N+](=O)[O-])ccc21
inactive: outcome (NIH3T3) | Potency (UISO) | Potency (WaGa) | Potency (C33A) | Potency (CAOV3) | Potency (CASKI) | Potency (Es-2) | Potency (HeLa) | Potency (Hek293T) | Potency (JEG-3) | Potency (OV90) | Potency (PA-1) | Potency (Tov-21-G) | Potency (Tov112D) | activity, negative = cell killing [1, 4] 1.05% | activity, negative = cell killing [1, 5] -22.1% | activity, negative = cell killing [1, 6] -31.9% | Potency (astro)

OC(O)C(Cl)(Cl)Cl
inactive: outcome (NIH3T3) | Potency (UISO) | Potency (WaGa) | Potency (C33A) | Potency (CAOV3) | Potency (CASKI) | Potency (Es-2) | Potency (HeLa) | Potency (Hek293T) | Potency (JEG-3) | Potency (OV90) | Potency (PA-1) | Potency (SKOV3) | Potency (Tov-21-G) | Potency (Tov112D) | activity, negative = cell killing [1, 4] -7.9% | activity, negative = cell killing [1, 5] -0.425% | activity, negative = cell killing [1, 6] -19%

C[N+]1(CCC(C(N)=O)(c2ccccc2)c2ccccc2)CCCCC1
inactive: outcome (NIH3T3) | Potency (UISO) | Potency (WaGa) | Potency (C33A) | Potency (CASKI) | Potency (Es-2) | Potency (HeLa) | Potency (Hek293T) | Potency (JEG-3) | Potency (OV90) | Potency (PA-1) | Potency (SKOV3) | Potency (Tov-21-G) | Potency (Tov112D) | activity, negative = cell killing [1, 4] -5.31% | activity, negative = cell killing [1, 5] -19.9%
